Values joined by “and” are separate entries in the source; they are usually repeats but may differ in a detail not shown here. Identical values can stand only once. In all, about 5,500 compounds went through this assay and about 2,000 (36%) were called active. Another 18% or so got no clear call; they are omitted. No stated cut-off is given here; in the data, active means normalized growth mostly below about 0.91 (no sharp cut-off); inconclusive means no clear call, values can overlap the other calls; inactive means mostly above about 0.92. Some of the results follow.
Experiment: chemical genetic growth profiling, strain panel (AID 1159580);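 further: tested at 20 µM; growth read once vehicle control cultures reached saturation at 30 °C; 1 = growth at the plate median or of vehicle wells; lower values mean less growth of the strain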
Settings: S. cerevisiae deletion strains, growth OD

Measured: normalized growth

CC(=O)/C=C\[C@@H]1[C@@]2(C)CCCC(C)(C)C2CC[C@@]1(C)O (some centres not stated)
inactive: locus YAL013W, strain DEP1, active compounds read low 0.964 | locus YAL021C, strain ccr4, active compounds read low 0.989 | locus YAL026C, strain drs2, active compounds read low 0.971 | locus YAL030W, strain snc1, active compounds read low 0.974 | locus YBL061C, strain skt5, active compounds read low 0.983 | locus YBR009C, strain hhf1, active compounds read low 0.971 | locus YBR021W, strain FUR4, active compounds read low 0.99 | locus YBR023C, strain chs3, active compounds read low 0.977 | locus YBR171W, strain sec66, active compounds read low 0.96 | locus YBR229C, strain ROT2, active compounds read low 0.946 | locus YBR231C, strain swc5, active compounds read low 0.988 | locus YBR279W, strain paf1, active compounds read low 0.966 | locus YCL011C, strain gbp2, active compounds read low 0.966 | locus YCL016C, strain dcc1, active compounds read low 0.988 | locus YCL029C, strain bik1, active compounds read low 0.985 | locus YCL061C, strain MRC1, active compounds read low 0.988 | locus YCL069W, strain vba3, active compounds read low 0.949 | locus YCR088W, strain abp1, active compounds read low 0.986 | locus YDL005C, strain med2, active compounds read low 0.971 | locus YDL035C, strain GPR1, active compounds read low 0.963 | locus YDL040C, strain nat1, active compounds read low 0.983 | locus YDL074C, strain BRE1, active compounds read low 0.901 | locus YDL101C, strain DUN1, active compounds read low 0.952 | locus YDL134C, strain PPH21, active compounds read low 0.964 | locus YDL185W, strain tfp1, active compounds read low 0.966 | locus YDL192W, strain arf1, active compounds read low 0.98 | locus YDR001C, strain nth1, active compounds read low 0.967 | locus YDR069C, strain doa4, active compounds read low 0.973 | locus YDR101C, strain arx1, active compounds read low 0.995 | locus YDR137W, strain rgp1, active compounds read low 0.902 | locus YDR150W, strain NUM1, active compounds read low 0.967 | locus YDR159W, strain sac3, active compounds read low 0.922 | locus YDR162C, strain NBP2, active compounds read low 0.843 | locus YDR195W, strain ref2 0.955 | locus YDR297W, strain sur2, active compounds read low 0.982 | locus YDR318W, strain mcm21, active compounds read low 1 | locus YDR334W, strain swr1, active compounds read low 0.946 | locus YDR335W, strain msn5, active compounds read low 0.981 | locus YDR388W, active compounds read low 0.987 | locus YDR392W, strain spt3, active compounds read low 0.842 | locus YDR502C, strain sam2, active compounds read low 0.951 | locus YEL003W, strain gim4, active compounds read low 0.976 | locus YEL037C, strain rad23, active compounds read low 0.969 | locus YEL061C, strain CIN8 (second series), active compounds read low 0.961 | locus YEL061C, strain CIN8, active compounds read low 0.968 | locus YER015W, strain faa2, active compounds read low 0.966 | locus YER016W, strain bim1, active compounds read low 0.982 | locus YER110C, active compounds read low 0.985 | locus YER111C, strain swi4, active compounds read low 0.978 | locus YER155C, strain BEM2 (second series), active compounds read low 0.982 | locus YER155C, strain BEM2, active compounds read low 0.972 | locus YER167W, strain BCK2, active compounds read low 0.989 | locus YFR010W, strain ubp6, active compounds read low 0.967 | locus YGL078C, strain dbp3, active compounds read low 0.968 | locus YGL086W, strain mad1, active compounds read low 0.996 | locus YGL167C, strain pmr1, active compounds read low 0.971 | locus YGL173C, strain kem1, active compounds read low 0.975 | locus YGL227W, strain vid30, active compounds read low 0.982 | locus YGL240W, strain doc1, active compounds read low 0.976 | locus YGL248W, strain PDE1, active compounds read low 0.969 | locus YGL253W, strain hxk2, active compounds read low 0.975 | locus YGR078C, strain PAC10, active compounds read low 0.963 | locus YGR135W, strain pre9, active compounds read low 0.922 | locus YGR229C, strain SMI1, active compounds read low 0.933 | locus YGR252W, strain gcn5, active compounds read low 1.05 | locus YHR013C, strain ard1, active compounds read low 0.964 | locus YHR027C, strain rpn1, active compounds read low 0.967 | locus YHR030C, strain SLT2, active compounds read low 0.993 and 0.958 | locus YHR079C, strain IRE1 (second series), active compounds read low 0.987 | locus YHR079C, strain IRE1, active compounds read low 0.989 | locus YHR094C, strain hxt1, active compounds read low 0.99 | locus YHR129C, strain ARP1, active compounds read low 0.975 | locus YHR142W, strain chs7, active compounds read low 0.979 | locus YHR200W, strain rpn10, active compounds read low 0.988 | locus YIL066C, strain RNR3, active compounds read low 0.953 | locus YIL073C, strain SPO22, active compounds read low 1.02 | locus YIL125W, strain kgd1, active compounds read low 0.991 | locus YIR030C, strain dcg1, active compounds read low 0.978 | locus YJL092W, strain hpr5, active compounds read low 0.98 | locus YJL095W, strain BCK1 (second series), active compounds read low 0.963 | locus YJL095W, strain BCK1, active compounds read low 0.916 and 0.981 | locus YJL115W, strain asf1, active compounds read low 0.96 | locus YJL129C, strain trk1, active compounds read low 0.957 | locus YJL134W, strain LCB3, active compounds read low 0.969 | locus YJL154C, strain vps35, active compounds read low 0.973 | locus YJL164C, strain tpk1, active compounds read low 0.997 | locus YJL166W, strain qcr8, active compounds read low 0.982 | locus YJL168C, strain set2, active compounds read low 0.976 | locus YJL187C, strain SWE1 (second series), active compounds read low 0.945 | locus YJL187C, strain SWE1, active compounds read low 0.969 | locus YJR043C, strain POL32, active compounds read low 1.03 | locus YJR066W, strain TOR1, active compounds read low 0.951
